CHOP inhibitor = CHOP inhibition in unfolded protein response; AID 2732; inhibition, % at 10 µM; actives 3.8% (n = 220,000); CHO-K1 CHOP-promoter luciferase, tunicamycin-induced, 15-18 h;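 active means compounds that reduced the stress-induced luciferase reporter signal by more than about 70% of percent inhibition, limit read from the data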
Arbovirus anti = antivirals against arbovirus infection | actives 0.37% (n = 200,000) | AID 1251 | arbovirus infection cell-based antiviral screen | inhibition, % at 10 µM; in the data active means inhibition above about 30%
WT yeast gro inh = growth inhibition of WT yeast, mitochondrial fusion screen | mitochondrial fusion phenotypic screen, WT strain | inhibition, % at 10 µM | actives 2.1% (n = 190,000) | AID 1362; in the data active means inhibition above about 58%; tested in S. cerevisiae
L major viab = inhibitors of Leishmania major promastigote growth. inhibition, % at 10 µM. Leishmania major promastigotes, resazurin fluorescence viability. actives 9% (n = 200,000); in the data active means inhibition above about 50%;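 further: promastigotes grown with compound for 44 hours at 28 °C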
Hits are given with their value; n = inactive; x = no result given. Hits are enriched below; roughly 12% of the tested compounds scored in any of these assays.

SMILES | CHOP inhibitor | Arbovirus anti | WT yeast gro inh | L major viab
NC(=S)N=Nc1c(O)[nH]c2ccccc12 | n | n | n | n
COCc1cc(C)nc(OCC(=O)N/N=C/c2ccc(-c3cc([N+](=O)[O-])ccc3C)o2)c1C#N | n | n | n | n
CC(=O)N(CCS(=O)(=O)c1ccc(Cl)cc1)Cc1cccs1 | n | x | x | x
O=C1CN(C(=O)CSc2nc3ccccc3n2CCc2ccccc2)c2ccccc2N1 | n | n | n | 58
O=C(Cn1nnc(-c2ccc(S(=O)(=O)N3CCCC3)cc2)n1)Nc1ccccc1-n1cccc1 | n | n | n | 95
Cc1cccc2cc(CN(Cc3cccs3)C(=S)NCC3CCCO3)c(=O)[nH]c12 (centres undefined) | n | n | n | n
CC(C)CC(=O)NC(=S)N1CCN(c2ccc([N+](=O)[O-])cc2Cl)CC1 | n | n | n | n
CN(C)CCCN(C(=O)COc1ccc(Cl)cc1)c1nc2ccc(F)cc2s1 | n | n | 61 | n
COc1ccc(CNC(=O)CSc2cccc3cccnc23)cc1 | n | x | x | x
CCOC(=O)c1sc(NC(=O)c2sccc2C)cc1C | n | n | n | 69
COc1cnc(-c2ccccn2)nc1Oc1ccc(F)cc1F | n | n | n | n
CC(C)[C@H](NC(=O)c1ccc(Cl)c([N+](=O)[O-])c1)C(=O)NCc1ccc(Cl)cc1Cl | n | n | n | 53
Cc1ccc(NC(=O)CN2C(=O)S/C(=C/c3ccc(-c4cc(C(=O)O)ccc4C)o3)C2=O)cc1C | n | n | n | n
CCCCCCOc1ccc(/C(N)=N/O)cc1 | x | n | n | 87
COc1ccc2c(=O)c3c(=O)n(Cc4ccco4)c(-c4ccccc4)nc3oc2c1 | n | n | n | 62
C=CCN(CCNP(=O)(OCC)OCC)CP(=O)(OCC)OCC | n | n | n | n
O=C(N/N=C/c1cn(-c2ccccc2)nc1-c1cc2ccccc2o1)c1cccnc1 | n | n | n | 97
O=C1c2ccccc2-c2n[nH]c(=O)c3ccc(N4CCCCC4)c1c23 | 79 | n | 63 | n
COC(=O)c1cc(NC(=O)C2CCCN(S(=O)(=O)c3c(C)n[nH]c3C)C2)cc(C(=O)OC)c1 (centres undefined) | n | n | n | n
COc1ccccc1N1CCN(C(c2cc3ccc(C)cc3[nH]c2=O)c2nnnn2C2CCCC2)CC1 (centres undefined) | n | n | n | 62
Cc1[nH]c2ccccc2c1C(=O)CN1CCCC1 | n | n | n | n
CC(=O)N1CCc2cc(Br)cc(S(=O)(=O)NCCCN3CCCC(C)C3)c21 (centres undefined) | n | n | n | 99.8
Cc1ccc(OCC(=O)N2c3ccccc3CC2C)c([N+](=O)[O-])n1 (centres undefined) | n | n | n | n
COc1ccccc1Sc1nc(-c2ccccn2)ncc1OC | n | n | n | 83
O=C(CCc1cnccn1)NC1CCCc2c1cnn2-c1ccc(F)cc1F (centres undefined) | n | n | n | n
SMILES | CHOP inhibitor | Arbovirus anti | WT yeast gro inh | L major viab
Cc1sc(NC(=S)NC(=O)C2CCCCC2)c(C(N)=O)c1C | n | n | n | 63
OC1CCCN(C(=S)Nc2ccc(SC(F)F)cc2)C1 (centres undefined) | n | n | n | n
CC1CC(C)CN(C(=S)Nc2ccc(SC(F)F)cc2)C1 (centres undefined) | n | n | n | 73
Cc1c(Cl)cccc1NC(=O)c1cccc(OC(F)F)c1 | n | n | n | 99.3
O=C(c1ccccc1F)c1cc2c(cc1[N+](=O)[O-])OCCO2 | n | n | n | n
CCN(CC)C(=O)Oc1nnc(SC(C)C)n1-c1ccc(Cl)cc1 | n | x | x | x
Cc1onc(C(=O)NC(C)c2ccccc2)c1[N+](=O)[O-] (centres undefined) | n | n | n | n
O=S(=O)(c1ccc(NC(=S)NCc2ccco2)cc1)N1CCCC1 | n | n | n | 52
CCOC(=O)c1ccc(NC(=O)Cn2nnc(-c3ccccc3)n2)cc1 | n | 39 | n | n
Cc1nc2nc(SCc3ccc([N+](=O)[O-])cc3)[nH]c2cc1Br | n | x | x | x
CC(C)C(=O)Nc1ccccc1C(=O)N/N=C/c1ccc([N+](=O)[O-])cc1 | n | n | n | 52
O=C(CCC1CCCN(C(=O)c2ccc3c(c2)OCO3)C1)N1CCN(c2ccccn2)CC1 (centres undefined) | n | n | n | n
Cn1ccnc1C1CCCCN1C(=O)c1cc(COc2ccc(F)cc2Cl)on1 (centres undefined) | n | n | n | n
CC1CCN(CC(O)COc2cccc(F)c2)CC1 (centres undefined) | n | n | n | 66
O=C(COc1ccc(Cl)cc1)NCCSCc1cccc(Cl)c1 | 83 | n | 79 | n
CN(CC1CCOCC1)C(=O)CC1C(=O)NCCN1Cc1ccc(-c2ccccc2)cc1 (centres undefined) | n | n | n | n
Cc1ccc(-n2c(C)cc(C3=NNC(=NC4CC4)SC3)c2C)cc1C | n | n | 77.9 | 87.1
CCCCC(c1nnnn1Cc1ccco1)N1CCN(C(=O)c2ccco2)CC1 (centres undefined) | n | n | n | 59
OCCNCc1cc(Br)ccc1OCc1ccc(F)cc1 | n | n | n | n
Cc1nn(-c2nc(-c3ccco3)cc(C(F)(F)F)n2)c(C)c1Br | 73 | n | n | n
c1ccc(Cc2noc(CN3CCN(Cc4ccc5c(c4)OCO5)CC3)n2)cc1 | n | n | n | 90
O=C(N/N=C\c1cc([N+](=O)[O-])ccc1N1CCOCC1)c1ccccn1 | n | n | n | n
Cc1ccc(S(=O)(=O)NCCn2c(C)cc3ccccc32)cc1 | n | n | n | n
O=C(N/N=C1\CCCc2ccccc21)c1ccc([N+](=O)[O-])cc1 | n | n | n | 69.4
C=CCn1c(=NC(=O)c2ccc(S(=O)(=O)N3CCCc4ccccc43)cc2)sc2cc(S(N)(=O)=O)ccc21 | n | n | n | 100
SMILES | CHOP inhibitor | Arbovirus anti | WT yeast gro inh | L major viab
Cc1ccc(-c2nnc(-c3cc(C)on3)o2)cc1 | n | x | x | x
Cc1cc(C)cc(NC(=O)C(Nc2ccccc2)c2ccccc2)c1 (centres undefined) | n | n | n | n
CC(C)C1CC(CCNCc2ccc3c(c2)OCO3)(c2ccccc2)CCO1 (centres undefined) | n | x | x | x
CC(C)C[C@H](NC(=O)c1nc[nH]c1C(=O)N(C)Cc1ccccc1)C(=O)OCc1ccccc1 | n | n | n | n
CCCOc1ccc(CNC(=S)N/N=C/c2ccc([N+](=O)[O-])cc2)cc1 | n | n | n | n
Cc1[nH]c2ccccc2c1CN1CCc2ccccc2C1 | 91 | n | n | 100
CCOC(=O)N1CCN(CC(O)COc2ccccc2C(C)C)CC1 (centres undefined) | n | n | n | 70
O=C(NC(=S)NC1C2CC3CC(C2)CC1C3)C12CC3CC(CC(C3)C1)C2 (centres undefined) | n | n | 63 | 51
COc1nc(C)nc2c1sc(=S)n2C | 71 | n | x | n
Cc1nc(-c2ccccc2)sc1C1(C)CC(c2cccc([N+](=O)[O-])c2)=NO1 (centres undefined) | n | x | x | x
CCc1ccccc1NC(=O)c1cc(-c2cccc(O)c2)on1 | n | n | n | n
Cc1sc2ncnc(SCc3ccco3)c2c1C | 71 | n | n | n
CCOc1ccc(C(=O)Nc2cccc(C(=O)O)c2C)cc1Cl | n | n | n | n
